Compounds with a hit are over-represented: about 10% of the library has one in this group of screens.
JMJD2A Tudor inh: JMJD2A Tudor domain (human) inhibition. AlphaScreen JMJD2A-Tudor / H3K4me3 peptide binding. AID 504339. Potency, µM (top dose mostly 114 µM), without a hit: top-dose activity change, negative = inhibition, usual class: inhibitors. 390,000 compounds, 4.4% hits; note: potency is the fitted concentration of half-maximal effect; % is set by controls: 0 for no effect and ±100 for the full control effect; nearly all actives have a fitted effect of over 50% in size
Six1-Eya2 blk: blocks human Six1 binding to Eya2; Q15475+O00167; AlphaScreen GST-Six1/His-Eya2 binding, biochemical; active compounds read low; activity change, % (test concentration not listed); 360,000 compounds, 0.56% hits; in the data active = activity change below about -65%; inconclusive = mostly about -30% to -63%; note: % is set by controls: 0 for no effect and ±100 for the full control effect
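Homogeneous AlphaScreen proximity assay pairing GST-Six1 with His-tagged Eya2 (added as 5X mix: 250 nM and 500 nM) in 50 mM Tris pH 8.0, 300 mM NaCl, 1 mM TCEP. Glutathione donor and nickel acceptor beads; 1 h, 37 °C, dark.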
G9a block: blocks human histone lysine methyltransferase G9a | Q96KQ7 | G9a H3K9 monomethylation, AlphaScreen, 2 h | Potency, µM (series often up to 102 µM), without a hit: at the highest dose activity, negative = inhibition, hits mostly inhibitors | 350,000 compounds, 8.8% hits; note: potency is the fitted concentration of half-maximal effect; % is set by controls: 0 for no effect and ±100 for the full control effect; nearly all actives have a fitted effect of over 75% in size
Target sequence (Q96KQ7 913-1193 limits assumed): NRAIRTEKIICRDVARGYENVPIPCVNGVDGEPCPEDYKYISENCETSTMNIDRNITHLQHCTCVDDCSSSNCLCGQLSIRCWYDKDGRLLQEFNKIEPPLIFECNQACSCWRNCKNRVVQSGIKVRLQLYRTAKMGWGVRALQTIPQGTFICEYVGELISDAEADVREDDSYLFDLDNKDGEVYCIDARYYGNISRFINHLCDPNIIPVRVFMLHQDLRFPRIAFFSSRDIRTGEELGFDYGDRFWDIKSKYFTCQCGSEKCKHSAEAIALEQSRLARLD
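Signal arises when biotinylated H3K9 peptide, once monomethylated, bridges streptavidin donor and antibody-captured acceptor beads. Enzyme at 20 nM was preincubated 15 min with test compounds; peptide 500 nM and SAM 20 uM then reacted for 2 h.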
BAZ2B inh: BAZ2B (human) inhibition. Q9UIF8. AlphaScreen BAZ2B-H3K14Ac peptide displacement. Potency, µM (doses to about 114 µM), without a hit: at the highest dose activity change, negative = inhibition, most hits filed as inhibitors. 360,000 compounds, 4.4% hits. AID 504333; note: potency is the fitted concentration of half-maximal effect; % is set by controls: 0 for no effect and ±100 for the full control effect; nearly all actives have a fitted effect of over 60% in size
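Protein-peptide AlphaScreen: BAZ2B 50 nM, b-H3K14Ac 50 nM, 1x PBS pH 7.4 + 0.01% Tween-20. Preincubation 30 min RT; cpd 30 min RT (top 110 uM); beads 20 min RT, light-protected.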
CtBP-E1A blk: inhibitors of CtBP/E1A interaction. AlphaScreen GST-E1A/His-CtBP binding, 1536-well; active compounds read low. activity change, % (test concentration not listed). 340,000 compounds, 0.49% hits; in the data active = activity change below about -65%; inconclusive = mostly about -30% to -63%; note: % is set by controls: 0 for no effect and ±100 for the full control effect
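Steps: dispense buffer (Tris pH 8.0, NaCl 300 mM, TCEP 1 mM, BSA, Tween 20); add 5X protein mix (GST-E1A, His-CtBP, 125 nM each); pin 23 nL compound; 2 h at 37 °C, dark; add 5X beads (50 ug/mL); 1 h; read.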
HP1b binding inh: blocks HP1-beta chromodomain binding to methylated histone tails; P83916; AlphaScreen HP1-beta / biotin-H3K9me3 peptide binding; Potency, µM (doses to about 114 µM), for inactives: top-dose activity change, negative = inhibition, actives largely listed as inhibitors; 390,000 compounds, 0.56% hits; AID 540317; note: potency is the fitted concentration of half-maximal effect; nearly all actives have a fitted effect of over 70% in size
Target sequence (P83916 whole entry, looked up): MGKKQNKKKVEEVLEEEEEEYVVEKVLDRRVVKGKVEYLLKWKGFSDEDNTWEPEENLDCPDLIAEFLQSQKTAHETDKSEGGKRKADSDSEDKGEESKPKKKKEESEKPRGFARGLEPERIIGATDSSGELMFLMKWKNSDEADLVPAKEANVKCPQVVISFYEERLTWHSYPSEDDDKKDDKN
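Compound inhibition of the preformed complex between 50 nM HP1-beta and 50 nM biotinylated H3K9me3 peptide was read by AlphaScreen. Buffer was PBS pH 7.4 with 0.01% Tween-20. Incubations ran 30 min at room temperature, with 10 ug/mL donor/acceptor beads.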
* marks the source's active call; other numbers are inactive results; ? = inconclusive; . = no result given; ! = not active in a repeat; [ ] = dose if it differs, or a comment. Unless noted, calls come from the whole dose curve; as a rule, active = well fitted inhibition curve with a large enough effect; inconclusive = small, poorly fitted or top-dose-only effect; inactive = no such curve, though single readings can be large or run the other way.

SMILES	JMJD2A Tudor inh	Six1-Eya2 blk	G9a block	BAZ2B inh	CtBP-E1A blk	HP1b binding inh
O=c1[nH]c(=O)n(Cc2ccco2)c(O)c1/C=N/N1CCCCC1	-20.8%	2.6	20µM*	-34.3%	11.6	2.5%
C=CCOc1ccc(CC2C(=O)N(C)C(=O)N(C)C2=O)cc1	-13.4%[57.1 µM]	-11.9	-47.2%[12.7 µM]	12.2%	-1.8	-6.8%
CC(C)c1ccc(N2C(=O)NC(=O)/C(=C\C=C\c3ccco3)C2=O)cc1	?	-18.9	?	-27.1%	-0.5	1.3%
CP(=O)(Nc1ccc(Cl)cc1)c1nc2c(s1)CCCC2 (stereo not drawn)	-14.2%	7.7	39.8µM*	-18.6%	-6.5	33.0%
CCCCn1c(O)c(C(C)=NCc2ccc3c(c2)OCO3)c(=O)[nH]c1=O	89.1µM*	23.3	.	0.6%	1.9	-9.0%
Cn1cc(/C=C(\C(=O)O)C(C(=O)O)=C2CCCCC2)c2ccccc21	?	-0.2	31.6µM*	?	7.6	-20.0%
COc1cc(CC2(CCc3ccncc3)C(=O)N(C)C(=O)N(C)C2=O)cc(OC)c1OC	-16.2%	19.1	22.4µM*	-14.5%	0.0	19.9%
O=C1NC(=S)NC(=O)C1=Cc1ccc2c(c1)CCN2CCCCl	7.94µM*	-29.1	10µM*	25.1µM*	.	?
CN1CC[C@@]2(CCCN(C(=O)c3ccncc3)C2)C1	.	.	-20.8%[12.7 µM]	.	.	.
COc1ccc(Cn2c(O)c(/C=N/NC(=O)c3ccccc3)c(=O)[nH]c2=O)cc1	79.4µM*	?	-44.5%[59 µM]	50.1µM*	-84.8*	35.9%
CCCCn1c(O)c(C(C)=Nc2ccc(C(=O)O)cc2)c(=O)[nH]c1=O	?	2.2	44.7µM*	?	2.9	20.9%
CCn1nc(-c2cccs2)nc2c(=O)n(C)c(=O)nc1-2	-8.6%	-13.5	17.8µM*	-11.5%	-17.7	29.2%
CN(C)c1ccc(C(O)P(=O)(OC2CCCCC2)OC2CCCCC2)cc1 (stereo not drawn)	?	-8.0	-17.8%[59 µM]	44.7µM*	-10.2	-5.3%
Cn1cc(C=C(C#N)C#N)c2ccccc21	-9.0%	3.4	.	-21.3%	15.3	79.2%
Clc1cncc(N2CCNCC2)n1	.	.	18.9%[59 µM]	.	.	.
O=C(Oc1ccccc1)N1CCC2(CCN(Cc3nccs3)CC2)CC1	.	.	-6.4%[12.7 µM]	.	.	.
CCOc1cccc(CNCCc2c(C)[nH]c3ccc(OC(F)(F)F)cc23)c1O	39.8µM*	-20.7	10µM*	35.5µM*	.	?
COc1cccc(N=Cc2c(O)n(Cc3ccco3)c(=O)[nH]c2=O)c1	-2.1%	-5.3	?	-30.9%	-0.3	18.4%
ClC(Cl)(Cl)Cl	.	.	31.5%[59 µM]	.	.	.
CC(=O)c1ccc2c(c1)C1C(Cl)C(Sc3ccccc3[N+](=O)[O-])CC1C(C(=O)O)N2 (stereo not drawn)	35.5µM*	-21.0	7.94µM*	10µM*	3.8	?
Cc1ccc2nsnc2c1NS(=O)(=O)c1c(C)ccc2nsnc12	-27.1%	-0.6	50.1µM*	?	2.3	20.0%
C[N+](C)(C)CCCCCCCCCC[N+](C)(C)C	-2.2%	0.0	19.8%[59 µM]	-0.5%	-0.7	51.2%
O=C(c1ccc2c(c1)N(Cc1c(F)cccc1Cl)C(=O)c1ccccc1S2)N1CCC2(CC1)OCCO2	?	.	-11.2%[59 µM]	.	.	-5.6%
O=C(O)C(Cc1cnc[nH]1)NS(=O)(=O)c1ccc(Br)cc1 (stereo not drawn)	10µM*	10.6	39.8µM*	-6.8%	1.2	2.5%
CN(C)c1ccc(NC(=O)CN2C(=O)CN=C(c3ccccc3)c3ccccc32)cc1	56.2µM*	-9.5	.	39.8µM*	?	?
SMILES	JMJD2A Tudor inh	Six1-Eya2 blk	G9a block	BAZ2B inh	CtBP-E1A blk	HP1b binding inh
CSc1ncc(C(=O)Nc2ccc(Cl)cc2C(=O)c2ccccc2)c(C)n1	-21.8%	.	-9.0%[59 µM]	-15.6%	.	4.8%
O=C(O)c1ccccc1SSc1ccccc1C(=O)O	2.3%	-22.9	28.2µM*	-4.0%	-7.6	55.8%
O=C1NC(=O)N(Cc2ccco2)C(=O)/C1=C\c1cccn1CCOc1ccc(Cl)cc1	?	-17.0	-5.8%[59 µM]	39.8µM*	19.0	6.5%
Cn1cc(C(=O)NCc2ccccc2)c2ccccc21	4.2%	3.6	10.0%	-0.7%	1.3	10.4%
CC1[C@H]2Cc3ccc(O)cc3[C@]1(C)CCN2CCc1ccccc1 (stereo partly drawn)	-16.6%	0.8	.	.	-7.9	38.7%
COc1ccc2c(c1)CC[C@@H]1[C@@H]2CC[C@]2(C)[C@@H](NCCCCCCN3C(=O)C=CC3=O)CC[C@@H]12	.	.	10.0%[59 µM]	.	.	.
COc1ccc2[nH]cc(CCN=C(N)N)c2c1	-7.0%	3.8	?	?	-24.5	31.9%
Clc1ccc2sc(C3CCNCC3)nc2c1	-16.9%	7.2	44.7µM*	1.8%	-6.4	-7.1%
O=S1(=O)N(Cc2ccccc2)CCCN1Cc1ccc(F)cc1Cl	92.1%	.	73.1%[59 µM]	98.9%	.	130.4%
OCCN(CCO)CCO	.	.	26.3%[59 µM]	.	.	.
O=C(Nc1nn[nH]n1)c1cccc([N+](=O)[O-])c1	22.4µM*	3.5	25.1µM*	79.4µM*	-8.6	19.6%
C=C1[C@@H](C)[C@H]2[C@H](Cc3ccccc3)NC(=O)[C@]23[C@H](OC(C)=O)/C=C/[C@](C)(O)C(=O)[C@@H](C)C/C=C/[C@H]3[C@@H]1O	.	.	4.6%[59 µM]	.	.	.
O=C(CNC(=O)c1cccs1)NCC(=O)OCC(=O)c1ccc([N+](=O)[O-])cc1	-4.5%	-3.1	44.7µM*	.	2.3	-1.7%
O=S(=O)(O)c1cc(O)ccc1O	79.4µM*	-2.4	10µM*	3.0%	3.8	?
O=C(O)c1cccc2c1NC(C(=O)O)C1CC(Sc3ccccc3[N+](=O)[O-])C(Cl)C21 (stereo not drawn)	14.1µM*	?	10µM*	6.31µM*	4.8	-93.5%
Cc1ccccc1-n1c(O)c(C(c2ccncc2)c2c(O)n(-c3ccccc3C)c(=O)[nH]c2=O)c(=O)[nH]c1=O	-11.2%	4.9	25.1µM*	?	12.0	21.8%
O=C1NC(=O)N(c2ccc3c(c2)OCO3)C(=O)/C1=C/c1ccc(N2CCCCC2)o1	-3.3%	-4.3	50.1µM*	-36.4%	4.2	24.5%
O=c1[nH]c(=O)n(Cc2ccco2)c(O)c1C=NC1CC1	-14.4%	2.3	4.6%[59 µM]	3.8%	-2.1	22.0%
COc1cc(/C=C2/C(=O)NC(=O)N(c3ccccc3)C2=O)ccc1O	-10.7%	-2.7	35.5µM*	-1.3%	0.5	34.4%
Brc1c(Br)c(Br)c2n[nH]nc2c1Br	.	.	18.8%[59 µM]	.	.	.
C[C@H](CCC(=O)O)C[C@H](C)C[C@H](C)C(=O)/C=C(\O)[C@H](C)C[C@H](C)C/C=C/[C@@H](C)[C@@H](O)[C@@H](C)[C@@H](O)C[C@@H]1CC[C@@](C)(C2CC[C@@](C)([C@@H](C)O)O2)O1 (stereo partly drawn)	.	.	21.4%[59 µM]	.	.	.
CN1CC[C@@]2(C)c3cc(O)ccc3N(C)C12 (stereo partly drawn)	.	.	9.47µM*	.	.	.

Screening data (PubChem)
